Where “and” joins values, the source holds several entries; their conditions need not be identical. Equal values may be shown once. Records with an inconclusive call do not appear. Calls of active or inactive are those of the source. Unless noted, no stated cut-off is given here; in the data, active means inhibition above about 80%; inactive means the rest.
What was measured:
[1] = viability loss in pontine glioma line – cell-based, SU-DIPG-XIII, MIPE5.0, CellTiter-Glo, qHTS, dose response (AID 1347064; cut-off not given, nearly all actives have AC50 up to about 23 µM); conditions: CellTiter-Glo ATP luminescence
[2] = viability loss in pontine glioma line – cell-based, SU-DIPG-XXV, MIPE5.0, CellTiter-Glo, qHTS, dose response (AID 1347065; cut-off not given, nearly all actives have AC50 up to about 26 µM;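 further: cells exposed to compound for 48 hours before ATP readout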); conditions: CellTiter-Glo ATP luminescence
[3] = JHH-DIPG-1 glioma cell viability, MIPE5.0 library, CellTiter-Glo luminescence, qHTS (AID 1347067; cut-off not given, nearly all actives have AC50 up to about 26 µM;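 further: cells exposed to compound for 48 hours before readout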); conditions: JHH-DIPG-1 glioma viability, CellTiter-Glo ATP luminescence
[4] = growth inhibition of DIPG cells – cell-based, MIPE5.0 library, qHTS (AID 1347068; cut-off not given, nearly all actives have IC50 up to about 30 µM); conditions: SU-DIPG-XXV viability
[5] = biological target: ATP-dependent translocase ABCB1 (Homo sapiens) (UniProt P08183); assay: P-glycoprotein substrate transport blockade – cell-based (AID 377; in the data active means fluorescence slope change above about 50%); conditions: MDR1-expressing cells, fluorescent substrate accumulation slope; stronger effect = higher value; concentration not given here
Chain of ATP-dependent translocase ABCB1 (Homo sapiens) (P08183 whole entry, looked up): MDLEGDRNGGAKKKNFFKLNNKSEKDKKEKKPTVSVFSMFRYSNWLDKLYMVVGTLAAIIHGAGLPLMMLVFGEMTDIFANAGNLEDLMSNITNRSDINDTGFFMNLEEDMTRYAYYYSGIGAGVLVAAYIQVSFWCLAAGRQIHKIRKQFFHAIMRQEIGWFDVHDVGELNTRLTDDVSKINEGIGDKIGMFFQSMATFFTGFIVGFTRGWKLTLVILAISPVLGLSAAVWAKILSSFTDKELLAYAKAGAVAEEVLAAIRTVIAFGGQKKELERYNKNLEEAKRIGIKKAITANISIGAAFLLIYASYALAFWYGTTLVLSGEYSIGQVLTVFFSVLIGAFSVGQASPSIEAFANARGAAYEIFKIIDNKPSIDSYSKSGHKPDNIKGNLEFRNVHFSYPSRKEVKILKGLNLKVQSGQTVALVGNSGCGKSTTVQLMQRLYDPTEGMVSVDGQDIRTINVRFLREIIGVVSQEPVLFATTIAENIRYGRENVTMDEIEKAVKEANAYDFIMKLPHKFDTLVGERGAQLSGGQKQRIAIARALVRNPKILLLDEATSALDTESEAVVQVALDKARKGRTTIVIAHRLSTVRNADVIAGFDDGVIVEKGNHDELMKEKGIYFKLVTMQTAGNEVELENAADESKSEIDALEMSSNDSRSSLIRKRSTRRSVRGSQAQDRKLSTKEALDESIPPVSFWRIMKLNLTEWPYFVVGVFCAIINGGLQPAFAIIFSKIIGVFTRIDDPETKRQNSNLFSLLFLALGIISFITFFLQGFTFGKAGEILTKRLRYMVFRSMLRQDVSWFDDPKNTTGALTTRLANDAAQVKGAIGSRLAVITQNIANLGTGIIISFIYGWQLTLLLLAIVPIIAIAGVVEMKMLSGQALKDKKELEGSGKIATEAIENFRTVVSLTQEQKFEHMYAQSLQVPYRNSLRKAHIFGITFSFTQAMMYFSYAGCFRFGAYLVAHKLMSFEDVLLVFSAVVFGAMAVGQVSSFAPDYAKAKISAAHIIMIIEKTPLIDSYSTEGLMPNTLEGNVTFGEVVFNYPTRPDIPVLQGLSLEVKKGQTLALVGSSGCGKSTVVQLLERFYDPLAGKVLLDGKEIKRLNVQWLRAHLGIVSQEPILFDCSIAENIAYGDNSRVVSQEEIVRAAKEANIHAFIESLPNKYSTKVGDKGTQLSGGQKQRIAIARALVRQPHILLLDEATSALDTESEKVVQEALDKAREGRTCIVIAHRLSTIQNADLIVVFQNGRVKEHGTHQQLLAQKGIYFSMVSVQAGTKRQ

[6] = viability loss in pontine glioma line – cell-based, JHH-DIPG-1, MIPE4.0, CellTiter-Glo, qHTS, dose response (AID 1347062; cut-off not given, nearly all actives have AC50 up to about 27 µM); conditions: JHH-DIPG-1 viability, CellTiter-Glo ATP luminescence
[7] = viability loss in pontine glioma line – cell-based, SU-DIPG-IV, MIPE4.0, CellTiter-Glo, qHTS, dose response (AID 1347063; cut-off not given, nearly all actives have AC50 up to about 30 µM;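 further: compound exposure lasted 48 hours before the viability readout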); conditions: CellTiter-Glo ATP luminescence
[8] = growth inhibition of DIPG cells – cell-based, MIPE4.0 library, CellTiter-Glo luminescence, qHTS (AID 1347066; cut-off not given, nearly all actives have AC50 up to about 30 µM;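 further: cells exposed to compound for 48 hours before readout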); conditions: SU-DIPG-VI viability, CellTiter-Glo ATP luminescence
[9] = biological target: Mitogen-activated protein kinase 7 (Homo sapiens) (UniProt Q13164); assay: Gal4-ERK5 driven luciferase induction – cell-based, HTS, primary screen (AID 1508626;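 active means luciferase signal above three times the same-plate solvent-only control wells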;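 further: luciferase driven by Gal4-ERK5 fusion binding five Gal4 sites before minimal TATA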); conditions: HeLa Gal4-ERK5 transactivation, 18 h, at 5 µM, stronger effect = higher value
Chain of Mitogen-activated protein kinase 7 (Homo sapiens) (Q13164 whole entry, looked up, the tested form may be a part): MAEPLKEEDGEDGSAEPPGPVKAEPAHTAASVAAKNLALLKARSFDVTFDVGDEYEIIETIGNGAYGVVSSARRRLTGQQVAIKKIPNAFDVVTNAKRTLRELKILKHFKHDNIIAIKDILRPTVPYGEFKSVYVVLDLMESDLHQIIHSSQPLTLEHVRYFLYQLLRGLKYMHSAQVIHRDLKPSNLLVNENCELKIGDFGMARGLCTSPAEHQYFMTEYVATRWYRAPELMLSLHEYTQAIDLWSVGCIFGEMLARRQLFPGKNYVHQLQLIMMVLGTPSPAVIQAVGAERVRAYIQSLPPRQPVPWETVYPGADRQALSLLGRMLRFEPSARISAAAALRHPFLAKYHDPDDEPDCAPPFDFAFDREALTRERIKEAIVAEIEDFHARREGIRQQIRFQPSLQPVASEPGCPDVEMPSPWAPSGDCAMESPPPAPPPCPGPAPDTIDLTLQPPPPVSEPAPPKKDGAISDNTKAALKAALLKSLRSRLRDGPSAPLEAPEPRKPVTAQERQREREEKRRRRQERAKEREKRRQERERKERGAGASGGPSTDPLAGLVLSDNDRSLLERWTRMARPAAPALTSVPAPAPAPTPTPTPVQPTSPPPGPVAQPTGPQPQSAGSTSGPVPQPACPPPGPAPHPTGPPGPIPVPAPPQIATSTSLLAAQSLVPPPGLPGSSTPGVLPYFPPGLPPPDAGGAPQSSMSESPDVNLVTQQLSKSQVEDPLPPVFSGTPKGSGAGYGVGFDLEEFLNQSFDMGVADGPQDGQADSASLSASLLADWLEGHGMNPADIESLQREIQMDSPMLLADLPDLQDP

[10] = galactose survival enhancers in mitochondrial complex I cybrids – cell-based, galactose medium, ATP luminescence, primary screen (AID 1645843;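 active means z-score of at least 1.8 in each of two replicates, scored against plate mean and spread of sample wells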;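 further: positive z means more ATP and so rescue of galactose-driven cybrid death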); conditions: complex I mutant cybrid cells, 72 h, stronger effect = higher value
[11] = growth inhibition, single agents and combos, LFS_MB_1R, cell-based, cisplatin or BGB combos, synergistic combos for chromothripsis tumors (AID 1671452); conditions: LFS_MB_1R medulloblastoma cells, stronger effect = higher value;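 further: cells exposed for 96 hours before readout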
[12] = growth inhibition, single agents and combos, CRL2098, cell-based, BGB or cisplatin IC20 combos, synergistic combos for chromothripsis tumors (AID 1671454); conditions: CRL2098 osteosarcoma cells, drug combinations, stronger effect = higher value;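 further: cells exposed for 96 h before readout; 0% = vehicle DMSO and 100% = killing by high DMSO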
[13] = growth inhibition, single agents and combos, HD-MB03, cell-based, BGB or cisplatin IC20 combos, synergistic combos for chromothripsis tumors (AID 1671455; in the data active means inhibition above about 83%;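 further: 0% = vehicle DMSO and 100% = high DMSO as cytotoxic control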); conditions: HD-MB03 medulloblastoma cells, stronger effect = higher value
[14] = growth inhibition, single agents and combos, UWB1.289, cell-based, BGB or cisplatin combos, synergistic combos for chromothripsis tumors (AID 1671456); conditions: UWB1.289 ovarian carcinoma cells, stronger effect = higher value;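 further: cells exposed to compound for four days; 0% = vehicle DMSO and 100% = killing by high DMSO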
[15] = growth inhibition, single agents and combos, LFS_MB_2R, cell-based, cisplatin combos, synergistic combos for chromothripsis tumors (AID 1671457); conditions: LFS_MB_2R medulloblastoma cells, stronger effect = higher value;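 further: cells exposed to compound for four days before readout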
[16] = UWB1.289_BRCA1 ovarian cancer growth, cell-based, BGB or cisplatin combinations (AID 1671459); conditions: UWB1.289 BRCA1 ovarian carcinoma, drug combinations, stronger effect = higher value
[17] = drug combination toxicity in non-malignant astrocytes – cell-based, BGB or cisplatin IC20 combos, cytotoxicity control for chromothriptic childhood tumor combination screen (AID 1671460); conditions: Human astrocytes, viability inhibition, drug combinations, at 0.5 µM, stronger effect = higher value;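 further: cells exposed to compounds for 96 hours before viability readout; 0% = vehicle and 100% = killing control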
[18] = BT084 cell growth, single and combined drugs, ICGC_MB145, cisplatin and BGB IC40 combos (AID 1671461); conditions: BT084 medulloblastoma cells, drug combinations, stronger effect = higher value;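 further: cells exposed to drugs for 96 hours; 0% = vehicle DMSO and 100% = high DMSO full killing control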
[19] = RCMB18 cell growth, single agent and combined, cisplatin and BGB IC40 combos (AID 1671462); conditions: RCMB18 medulloblastoma cells, stronger effect = higher value;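 further: cells exposed to compound for four days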
[20] = CRL1545 cell growth, single agent and combined, cisplatin and BGB IC20 combos (AID 1671464); conditions: CRL1545 osteosarcoma cells, stronger effect = higher value;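 further: cells exposed to compound for 96 hours before readout; 0% = vehicle DMSO and 100% = high DMSO killing control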
[21] = measured here: combination with BGB IC40, at 0.05 µM
[22] = measured here: combination with cisplatin, at 0.5 µM
[23] = measured here: combination with cisplatin, at 5 µM
[24] = measured here: combination with BGB at IC20, at 0.5 µM
[25] = measured here: combination with cisplatin at IC20, at 0.5 µM
[26] = measured here: combo with BGB at IC20, at 0.5 µM
[27] = measured here: combo with cisplatin at IC20, at 0.5 µM
[28] = measured here: inhibition with BGB combination, at 0.05 µM
[29] = measured here: inhibition with cisplatin combination, at 0.05 µM
[30] = BGB combination, concentration series, at 5 µM
[31] = cisplatin combination, concentration series, at 5 µM
[32] = measured here: combo with BGB IC20
[33] = measured here: combo with cisplatin IC20
[34] = cisplatin combination, at 0.5 µM
[35] = measured here: BGB IC40 combination 0.05 uM, at 0.05 µM
[36] = measured here: BGB IC40 combination, at 0.05 µM
[37] = measured here: with BGB IC20 combination, at 0.5 µM
[38] = measured here: with cisplatin IC20 combination, at 0.5 µM

For `O=C(O)[C@H](O)[C@@H](O)[C@H](O[C@@H]1O[C@H](CO)[C@H](O)[C@H](O)[C@H]1O)[C@H](O)CO`, which outcome [1] is on record?
Its outcome is “inactive”.

And the outcome [2]?
Its outcome is “inactive”.

And the outcome [3]?
Its outcome is “inactive”.

And the outcome [4]?
The outcome was “inactive”.

With `OC(CCN1CCCCC1)(c1ccccc1)C1CC2C=CC1C2` (stereo not drawn) as the compound, how does the fluorescence slope change [5] read?
Its fluorescence slope change is 23% (inactive).

What about the outcome [6] of the same compound?
The outcome was “inactive”.

And the outcome [7]?
The outcome was “inactive”.

What about the outcome [2] of the same compound?
Its outcome is “inactive”.

And the outcome [8]?
The outcome was “inactive”.

And the outcome [3]?
The outcome was “inactive”.

And the outcome [4]?
Its outcome is “inactive”.

What about the luciferase signal [9] of the same compound?
The luciferase signal was 60 AU (inactive).

What about the z-score [10] of the same compound?
The z-score was -0.86 (inactive).

With `O=C(O)c1cc(=O)[nH]c(=O)[nH]1` as the compound, how does the outcome [6] read?
Its outcome is “inactive”.

And the outcome [7]?
Its outcome is “inactive”.

What about the outcome [1] of the same compound?
The outcome was “inactive”.

And the outcome [2]?
Its outcome is “inactive”.

What about the outcome [8] of the same compound?
The outcome was “inactive”.

What about the outcome [3] of the same compound?
The outcome was “inactive”.

And the outcome [4]?
Its outcome is “inactive”.

And the inhibition ([11]; at 0.5 µM)?
Its inhibition is -8.32% (inactive) and -28.4% (inactive).

And the inhibition [11, 21]?
Its inhibition is -17.9% and -11.5%.

And the inhibition [11, 22]?
Its inhibition is 16.2% and -37.9%.

What about the inhibition [11, 23] of the same compound?
Its inhibition is -31% and -23.1%.

What about the inhibition ([12]; at 0.5 µM) of the same compound?
Its inhibition is 2.38% (inactive) and -59.4% (inactive).

And the inhibition [12, 24]?
The inhibition was -8.75% and -29.4%.

What about the inhibition [12, 25] of the same compound?
The inhibition was 11.3% and -77.4%.

And the inhibition ([13]; at 0.5 µM)?
Its inhibition is 6.65% (inactive) and -10.7% (inactive).

What about the inhibition [13, 26] of the same compound?
Its inhibition is 8.02% and -14.5%.

What about the inhibition [13, 27] of the same compound?
The inhibition was 1.03% and -2.03%.

And the inhibition ([14]; at 0.5 µM)?
The inhibition was 9.26% (inactive) and -11.7% (inactive).

And the inhibition [14, 28]?
The inhibition was 1.2% and -34.8%.

What about the inhibition [14, 29] of the same compound?
Its inhibition is -6.87% and -27.5%.

And the inhibition ([15]; at 0.5 µM)?
Its inhibition is 8.17% (inactive) and -25% (inactive).

And the inhibition [15, 22]?
Its inhibition is -0.428% and -22.3%.

What about the inhibition [15, 23] of the same compound?
Its inhibition is 15.8% and -23.2%.

What about the inhibition [16, 30] of the same compound?
The inhibition was 11.8% and -20.6%.

And the inhibition ([16]; at 0.5 µM)?
Its inhibition is 7.12% (inactive) and -21.5% (inactive).

And the inhibition [16, 31]?
The inhibition was 16.5% and -12.9%.

What about the inhibition [17] of the same compound?
The inhibition was 6.1% (inactive) and -13.7% (inactive).

And the inhibition [17, 32]?
Its inhibition is 3.75% and -11.6%.

What about the inhibition [17, 33] of the same compound?
The inhibition was 18.5% and -10.3%.

What about the inhibition ([18]; at 0.5 µM) of the same compound?
Its inhibition is 0.676% (inactive) and -23.4% (inactive).

What about the inhibition [18, 34] of the same compound?
The inhibition was 4.02% and -10.6%.

And the inhibition ([18]; cisplatin combination, at 5 µM)?
Its inhibition is -30.1% and 9.58%.

What about the inhibition [18, 35] of the same compound?
Its inhibition is 29.1% and 10.4%.

And the inhibition ([18]; single agent, at 5 µM)?
Its inhibition is 10.6% and -23.7%.

What about the inhibition ([19]; at 0.5 µM) of the same compound?
The inhibition was 4.65% (inactive) and -11.2% (inactive).

What about the inhibition ([19]; cisplatin combo, at 5 µM) of the same compound?
The inhibition was 33.1% and 20.6%.

And the inhibition [19, 36]?
The inhibition was 20.2% and -17.2%.

And the inhibition [19, 22]?
The inhibition was 10.8% and 27.7%.

And the inhibition ([19]; single agent, at 5 µM)?
The inhibition was -13.7% and -20.9%.

What about the inhibition ([20]; at 0.5 µM) of the same compound?
The inhibition was -2.03% (inactive) and 7.29% (inactive).

And the inhibition [20, 37]?
The inhibition was -9.08% and 1.78%.

And the inhibition [20, 38]?
Its inhibition is 1.49% and 10%.

And the inhibition ([20]; single agent, at 0.05 µM)?
The inhibition was 0.986% and -9.64%.

What about the inhibition ([20]; single agent, at 5 µM) of the same compound?
The inhibition was -15.6% and -9.76%.

With `N=C(N=C(N)N)N1CCOCC1` as the compound, how does the fluorescence slope change [5] read?
Its fluorescence slope change is 25.2% (inactive).

What about the outcome [7] of the same compound?
Its outcome is “inactive”.

What about the outcome [8] of the same compound?
The outcome was “inactive”.

What about the z-score [10] of the same compound?
Its z-score is 0.495 (inactive).

What about the inhibition ([11]; at 0.5 µM) of the same compound?
The inhibition was -2.71% (inactive).

And the inhibition [11, 21]?
The inhibition was 2.02%.

What about the inhibition [11, 22] of the same compound?
The inhibition was 8.46%.

And the inhibition [11, 23]?
The inhibition was -12.4%.

And the inhibition ([12]; at 0.5 µM)?
The inhibition was -24.9% (inactive).

And the inhibition [12, 24]?
Its inhibition is -15.5%.

What about the inhibition [12, 25] of the same compound?
Its inhibition is -34.6%.

And the inhibition ([13]; at 0.5 µM)?
Its inhibition is -2.36% (inactive).

What about the inhibition [13, 26] of the same compound?
Its inhibition is 3.57%.

And the inhibition [13, 27]?
Its inhibition is -15.2%.

What about the inhibition ([14]; at 0.5 µM) of the same compound?
The inhibition was 6.16% (inactive).

What about the inhibition [14, 28] of the same compound?
Its inhibition is -1.97%.

What about the inhibition [14, 29] of the same compound?
Its inhibition is 3.05%.

What about the inhibition ([15]; at 0.5 µM) of the same compound?
Its inhibition is 6.81% (inactive).

And the inhibition [15, 22]?
Its inhibition is 8.19%.

And the inhibition [15, 23]?
Its inhibition is -31.5%.

What about the inhibition [16, 30] of the same compound?
Its inhibition is 1.52%.

What about the inhibition ([16]; at 0.5 µM) of the same compound?
The inhibition was 3.22% (inactive).

What about the inhibition [16, 31] of the same compound?
Its inhibition is 4.22%.

And the inhibition [17]?
The inhibition was 2.04% (inactive).

And the inhibition [17, 32]?
Its inhibition is 7.42%.

What about the inhibition [17, 33] of the same compound?
Its inhibition is -4.5%.

What about the inhibition ([18]; at 0.5 µM) of the same compound?
The inhibition was 3.57% (inactive).

What about the inhibition [18, 34] of the same compound?
The inhibition was -9.16%.

What about the inhibition ([18]; cisplatin combination, at 5 µM) of the same compound?
Its inhibition is 7.43%.

What about the inhibition [18, 35] of the same compound?
The inhibition was 0.739%.

And the inhibition ([18]; single agent, at 5 µM)?
The inhibition was -12.3%.

And the inhibition ([19]; at 0.5 µM)?
The inhibition was 5.29% (inactive).

And the inhibition ([19]; cisplatin combo, at 5 µM)?
Its inhibition is -26%.

What about the inhibition [19, 36] of the same compound?
The inhibition was -14.8%.

And the inhibition [19, 22]?
Its inhibition is 25.2%.

And the inhibition ([19]; single agent, at 5 µM)?
Its inhibition is -13.7%.

And the inhibition ([20]; at 0.5 µM)?
Its inhibition is 2.6% (inactive).

And the inhibition [20, 37]?
Its inhibition is -18.7%.

What about the inhibition [20, 38] of the same compound?
Its inhibition is 11.3%.

What about the inhibition ([20]; single agent, at 0.05 µM) of the same compound?
Its inhibition is 0.225%.

What about the inhibition ([20]; single agent, at 5 µM) of the same compound?
Its inhibition is 8.11%.
